We go through 26 sequences from PMC7862700, “An all-to-all approach to the identification of sequence-specific readers for epigenetic DNA modifications on cytosine”.

CRX, sequence (O43186 whole entry): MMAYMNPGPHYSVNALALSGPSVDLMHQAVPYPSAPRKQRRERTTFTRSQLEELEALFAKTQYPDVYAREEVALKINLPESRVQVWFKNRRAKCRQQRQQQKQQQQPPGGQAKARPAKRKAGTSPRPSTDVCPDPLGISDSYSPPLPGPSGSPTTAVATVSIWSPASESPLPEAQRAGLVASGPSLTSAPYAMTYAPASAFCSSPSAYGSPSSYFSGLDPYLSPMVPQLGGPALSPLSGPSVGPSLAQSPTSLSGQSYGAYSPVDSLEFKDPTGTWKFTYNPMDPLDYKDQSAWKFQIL

One assay deals with T1, GABPA (Homo sapiens, UniProt Q06546 1-454).
T1 sequence: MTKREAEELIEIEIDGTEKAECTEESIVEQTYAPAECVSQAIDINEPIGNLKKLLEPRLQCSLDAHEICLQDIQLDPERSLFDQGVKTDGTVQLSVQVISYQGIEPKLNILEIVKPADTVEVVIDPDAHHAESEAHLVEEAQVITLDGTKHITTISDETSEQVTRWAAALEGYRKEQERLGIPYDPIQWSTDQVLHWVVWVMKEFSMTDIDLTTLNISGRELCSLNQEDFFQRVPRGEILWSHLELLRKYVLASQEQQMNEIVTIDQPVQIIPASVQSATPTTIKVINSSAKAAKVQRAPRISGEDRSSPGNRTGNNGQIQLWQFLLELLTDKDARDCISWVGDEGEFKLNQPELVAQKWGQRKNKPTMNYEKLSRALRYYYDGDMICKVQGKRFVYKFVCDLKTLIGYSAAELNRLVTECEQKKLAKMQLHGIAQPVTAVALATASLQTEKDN
Briefly: DAPPL (digital affinity profiling via proximity ligation, sequencing); 10 mM Tris-HCl pH 7.5, 50 mM NaCl, 1 mM DTT, 4% glycerol, room temperature, 30 min; GST-TFs on glutathione beads, 16-mer random dsDNA library, 0.1% formaldehyde crosslink after washing; high values mean tight binding. To be noted: protein: recombinant; tags: N-terminal GST; dsDNA, one strand shown. The method, boiled down: (§1)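 Human transcription factors fused to GST were expressed in yeast, captured on glutathione beads, given DNA barcodes and pooled with a GST-only negative control. Pools were incubated with 200 nmole of a 16-mer random double-stranded DNA library in Tris/NaCl/DTT/glycerol buffer at room temperature for 30 min. They were then washed, crosslinked with 0.1% formaldehyde, proximity-ligated (BsaI/T4 ligase, 1 h, 37 °C), PCR-amplified and sequenced on an Illumina NextSeq500. Binding signal is each 6-mer's read frequency for a factor divided by its frequency for the GST control.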
With AGCTTG, the binding signal was 1.02 fold enrichment (6-mer frequency, TF over GST control).

Regarding CCAAAG, the binding signal is 1.01 fold enrichment (6-mer frequency, TF over GST control).

Turning to GTCTGC, the binding signal was 1.01 fold enrichment (6-mer frequency, TF over GST control).

Another assay concerns the target T2, EHF (Homo sapiens, UniProt Q9NZC4 1-300).
T2 sequence: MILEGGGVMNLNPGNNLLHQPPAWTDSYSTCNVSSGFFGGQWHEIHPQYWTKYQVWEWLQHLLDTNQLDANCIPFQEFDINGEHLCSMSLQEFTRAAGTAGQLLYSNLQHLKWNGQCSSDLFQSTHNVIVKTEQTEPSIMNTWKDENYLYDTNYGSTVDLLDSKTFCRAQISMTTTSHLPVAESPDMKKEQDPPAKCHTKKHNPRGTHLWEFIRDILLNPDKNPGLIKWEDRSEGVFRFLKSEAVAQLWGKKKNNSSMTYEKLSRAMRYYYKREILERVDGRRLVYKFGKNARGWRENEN
The description is as above. The note with it: protein: recombinant; tags: N-terminal GST; dsDNA, one strand shown. The method, boiled down: as §1
Regarding GGATGA, the binding signal was 1 fold enrichment (6-mer frequency, TF over GST control).

Take ACAAGG: the binding signal is 1.04 fold enrichment (6-mer frequency, TF over GST control).

GAGCTA: the binding signal is 1 fold enrichment (6-mer frequency, TF over GST control).

Regarding TGTCGC, the binding signal is 1.03 fold enrichment (6-mer frequency, TF over GST control).

As to CAACAG, the binding signal was 1 fold enrichment (6-mer frequency, TF over GST control).

For another assay, the target named is SPI1 (Homo sapiens, UniProt P17947 1-270). The assay is described as above. To be noted: protein: recombinant; tags: N-terminal GST; dsDNA, one strand shown. The method, boiled down: as §1
On to AGTACG, for which the binding signal was 1.02 fold enrichment (6-mer frequency, TF over GST control).

AAGGGA: the binding signal is 1.07 fold enrichment (6-mer frequency, TF over GST control).

For AGTCTT, the binding signal was 1.03 fold enrichment (6-mer frequency, TF over GST control).

Consider GTGCAC, for which the binding signal was 1.07 fold enrichment (6-mer frequency, TF over GST control).

For the sequence GTGTAA, the binding signal is 1.04 fold enrichment (6-mer frequency, TF over GST control).

On to TGTCGC, for which the binding signal was 1.02 fold enrichment (6-mer frequency, TF over GST control).

Another assay addresses T3, ELK3 (Homo sapiens, UniProt P41970 1-407).
T3 sequence: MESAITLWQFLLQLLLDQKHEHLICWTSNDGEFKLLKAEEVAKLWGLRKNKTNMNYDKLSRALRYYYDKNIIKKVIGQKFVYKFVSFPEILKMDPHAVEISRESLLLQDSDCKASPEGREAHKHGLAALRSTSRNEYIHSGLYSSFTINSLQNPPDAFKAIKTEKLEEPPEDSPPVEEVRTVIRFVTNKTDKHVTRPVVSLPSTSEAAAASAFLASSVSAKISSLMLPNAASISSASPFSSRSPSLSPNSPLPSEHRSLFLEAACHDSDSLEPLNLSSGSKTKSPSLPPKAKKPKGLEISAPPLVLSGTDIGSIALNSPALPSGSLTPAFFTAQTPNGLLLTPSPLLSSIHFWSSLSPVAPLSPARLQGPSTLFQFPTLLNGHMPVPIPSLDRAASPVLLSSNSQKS
The description is as above. The note with it: protein: recombinant; tags: N-terminal GST; dsDNA, one strand shown. In short, it runs like this:
as §1
On to AGTTAT, for which the binding signal was 1 fold enrichment (6-mer frequency, TF over GST control).

ACAAGG: the binding signal is 1.02 fold enrichment (6-mer frequency, TF over GST control).

On to GATTGG, for which the binding signal is 1.01 fold enrichment (6-mer frequency, TF over GST control).

In the case of CAACAG, the binding signal was 1.01 fold enrichment (6-mer frequency, TF over GST control).

In another assay the target is T4, ELF3 (Homo sapiens, UniProt P78545 1-371).
T4 sequence: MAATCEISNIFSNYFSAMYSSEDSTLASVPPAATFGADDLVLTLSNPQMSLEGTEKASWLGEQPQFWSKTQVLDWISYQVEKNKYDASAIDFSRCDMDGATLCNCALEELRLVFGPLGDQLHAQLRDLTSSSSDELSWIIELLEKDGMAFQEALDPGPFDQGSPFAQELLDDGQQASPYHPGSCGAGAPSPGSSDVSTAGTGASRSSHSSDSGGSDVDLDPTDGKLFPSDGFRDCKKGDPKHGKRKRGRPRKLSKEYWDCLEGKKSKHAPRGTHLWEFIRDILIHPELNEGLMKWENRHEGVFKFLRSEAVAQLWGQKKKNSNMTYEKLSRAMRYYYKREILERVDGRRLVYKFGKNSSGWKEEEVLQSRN
The description is as above. To be noted: protein: recombinant; tags: N-terminal GST; dsDNA, one strand shown. In short, it runs like this:
as §1
Turning to GAAAGG, the binding signal is 1.03 fold enrichment (6-mer frequency, TF over GST control).

Turning to TACGGG, the binding signal is 1.01 fold enrichment (6-mer frequency, TF over GST control).

As to AGTACG, the binding signal was 1.01 fold enrichment (6-mer frequency, TF over GST control).

As to AAGGGA, the binding signal was 1.03 fold enrichment (6-mer frequency, TF over GST control).

For GTGCAC, the binding signal is 1.02 fold enrichment (6-mer frequency, TF over GST control).

With ACCGGT, the binding signal is 1.01 fold enrichment (6-mer frequency, TF over GST control).

With GTGTAA, the binding signal was 1.11 fold enrichment (6-mer frequency, TF over GST control).

On to AGTTAT, for which the binding signal was 1.08 fold enrichment (6-mer frequency, TF over GST control).

As to ACAAGG, the binding signal was 1.09 fold enrichment (6-mer frequency, TF over GST control).

As for GAGCTA, the binding signal was 1.02 fold enrichment (6-mer frequency, TF over GST control).

Consider TGACAG, for which the binding signal is 1.09 fold enrichment (6-mer frequency, TF over GST control).

For CGCGGA, the binding signal is 1.07 fold enrichment (6-mer frequency, TF over GST control).

For the sequence GGTTGT, the binding signal is 1.06 fold enrichment (6-mer frequency, TF over GST control).

With TGTCGC, the binding signal is 1.08 fold enrichment (6-mer frequency, TF over GST control).

For CAACAG, the binding signal was 1.03 fold enrichment (6-mer frequency, TF over GST control).

The target of a further assay is CRX (Homo sapiens, UniProt O43186 1-299). Described as above. The note with it: protein: recombinant; tags: N-terminal GST; dsDNA, one strand shown. The method, boiled down:
as §1
With ATCAGG, the binding signal is 1.04 fold enrichment (6-mer frequency, TF over GST control).

As to GGATGA, the binding signal is 1.11 fold enrichment (6-mer frequency, TF over GST control).

On to TAGCCG, for which the binding signal is 1.05 fold enrichment (6-mer frequency, TF over GST control).

Regarding TATCGG, the binding signal was 1.1 fold enrichment (6-mer frequency, TF over GST control).

With GCGTAA, the binding signal was 1.03 fold enrichment (6-mer frequency, TF over GST control).

Turning to TAGAGG, the binding signal was 1.02 fold enrichment (6-mer frequency, TF over GST control).

For the sequence AGCTTG, the binding signal was 1.04 fold enrichment (6-mer frequency, TF over GST control).
